NS1 function inh = qHTS Assay for Inhibitors of Influenza NS1 Protein Function. Potency, µM (highest dose often 46.1 µM), for inactives: top-dose activity, positive = more growth. hit rate 0.4% among 270,000; calls by dose curve; further: actives are rising curves; nearly all actives have a fitted effect of over 50% in size
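Recovery from NS1-induced slow growth read by OD600 in budding yeast switched to galactose assay medium (pH 6.0, -URA) at 1:100 dilution. Compound 23 nl per well; the matching strain lacking NS1 serves as control.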
Cruzain inh Det = qHTS Assay for Promiscuous and Specific Inhibitors of Cruzain (with detergent). Cruzipain (Trypanosoma cruzi), P25779. purified cruzain, Z-FR-AMC fluorescence, 0.01% Triton. Potency, µM, inactives show max response, negative = inhibition, hits mostly inhibitors. hit rate 0.43% among 200,000;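 further: plate controls were neutral wells for no effect and buffer without enzyme for full effect; nearly all actives have a fitted effect of over 40% in size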
Target sequence (P25779 123-467 limits assumed): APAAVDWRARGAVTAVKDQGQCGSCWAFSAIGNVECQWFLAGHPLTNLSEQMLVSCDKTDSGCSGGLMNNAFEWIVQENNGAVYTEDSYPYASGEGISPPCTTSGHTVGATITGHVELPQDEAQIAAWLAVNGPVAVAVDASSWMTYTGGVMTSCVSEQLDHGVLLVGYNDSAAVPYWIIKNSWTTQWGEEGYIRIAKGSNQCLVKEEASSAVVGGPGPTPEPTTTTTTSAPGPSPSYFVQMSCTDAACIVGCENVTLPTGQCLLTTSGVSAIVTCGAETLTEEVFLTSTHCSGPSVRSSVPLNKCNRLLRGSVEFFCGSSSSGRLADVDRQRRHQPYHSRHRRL
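Cruzain (1.5 nM) preincubated 15 min at RT with compound in 100 mM sodium acetate pH 5.5, 5 mM DTT, 0.01% Triton X-100. Reaction started with 2 uM Z-FR-AMC; AMC fluorescence (ex 360/em 450 nm) change over 60 s gave rate.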
Cruzain inh noDet = qHTS Assay for Promiscuous and Specific Inhibitors of Cruzain (without detergent); hit rate 2.3% among 200,000; purified cruzain, Z-FR-AMC fluorescence, no detergent; Potency, µM, for inactives: max response, negative = inhibition, hits mostly inhibitors; AID 1476, 2009;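 further: plate controls were enzyme without inhibitor for no effect and buffer without enzyme for full effect; nearly all actives have a fitted effect of over 40% in size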
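Purified cruzain at 1.5 nM, pre-incubated 15 min with compound at room temperature in 100 mM sodium acetate pH 5.5, 5 mM DTT, 0.00005% Triton X-100. Reaction started with 2 uM Z-FR-AMC; AMC fluorescence increase over 60 s gives rate.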
* marks the source's active call; other numbers are inactive results; u = inconclusive; x = no result given. The full list was thinned out, with hits kept by preference. Unless noted, the call rests on the fitted dose curve; in most records, active means well fitted curve in the direction sought with a large enough effect; inconclusive means small, poorly fitted or top-dose-only effect, or another doubt; inactive means no such curve, though single readings can be large; an effect the other way counts as inactive or inconclusive. Potency means the concentration at half of the fitted maximal effect.

SMILES	NS1 function inh	Cruzain inh Det	Cruzain inh noDet
O=C(O)COc1ccccc1/C=N/NC(=O)CSc1nnc(SCc2ccc(Cl)cc2)s1	12%	x	x
Cc1ccc(C)c(NC(=O)C(=O)NCCc2csc(-c3cccc(F)c3)n2)c1	x	0%	-9%
COc1ccc(NS(=O)(=O)c2cccc(C(=O)N/N=C/c3cn(-c4ccccc4)nc3-c3ccccc3)c2)cc1	7%	x	x
CC(=O)c1ccc(NC(=O)CC2Oc3ccc(C)cc3NC2=O)cc1 (stereo not given)	x	-1%	10%
CCc1ccc(NCc2cc3ccc(OC)cc3n(CC(=O)Nc3ccc(C)c(Cl)c3)c2=O)cc1	x	-3%	25µM*
CCCC(=O)Nc1sc(C)c(-c2ccc(OC)cc2)c1C#N	-3%	3%	6.3µM*
O=c1cc(NCc2ccc3c(c2)OCO3)[nH]c(=O)n1-c1ccc(Cl)cc1	7%	5%	u
CC(=O)c1cccc(NC(=O)C2CCN(S(=O)(=O)c3ccc(F)cc3)CC2)c1	-15%	2%	-11%
COc1cc(NC(=O)c2cc3c(=O)oc4ccc(C)cc4c3s2)cc(OC)c1OC	x	2%	8%
CCCSc1nc(SCC(=O)NCc2ccccc2)c2c3c(sc2n1)COC(C)(C)C3	1%	9%	-4%
C=CCn1c(=O)c(C#N)cc2c(=O)n3ccccc3nc21	4%	u	u
CCN(CC)c1ccc(/C=N/NC(=O)c2cccc(S(=O)(=O)Nc3ccccc3OC)c2)c(O)c1	24%	-4%	20µM*
Cc1ccc(CNC(=O)CN2C(=O)COc3ccc(S(=O)(=O)Nc4ccccc4)cc32)cc1	x	-4%	-5%
COc1ccc(N(CC(=O)Nc2cccc(Cl)c2C)S(=O)(=O)c2c(C)nn(C)c2C)cc1	x	-6%	u
O=C(NCCC1=CCCCC1)C1CCN(S(=O)(=O)c2cccc3nsnc23)CC1	4%	-1%	25µM*
CCC(Sc1nc2cc3c(cc2c(=O)n1CCCCCC(=O)NCc1ccc2c(c1)OCO2)OCO3)C(=O)NCCCOC (stereo not given)	x	4%	14%
O=C(NCc1ccco1)c1ccc2c(c1)N(Cc1ccc(Cl)cc1)C(=O)c1ccccc1S2(=O)=O	x	-4%	25µM*
COc1cccc(/C=N/NC(=O)c2nc(-c3ccccc3)cc(-c3ccccc3)n2)c1O	u	-1%	13µM*
COc1c(Cl)cc(C(=O)Nc2cccc(-c3nc4ccccc4[nH]3)c2)cc1Cl	x	-2%	u
COc1ccc(CNC(=O)CCCn2nc(C)c3sc4ccccc4c3c2=O)cc1OC	x	-5%	-22%
N#CC1=C(N)n2c(s/c(=C\c3ccco3)c2=O)=C(C#N)C1c1ccco1 (stereo not given)	7%	-9%	-25%
CC1CCc2c(sc(NC(=O)C3c4ccccc4Oc4ccccc43)c2C(N)=O)C1 (stereo not given)	14%	-6%	25µM*
O=C(O)[C@@H]1CCN(Cc2oc(CO)cc(=O)c2O)C1	-3%	4%	9%
COc1cc(/C=N/N=C(/N)c2nonc2N)cc(Br)c1OCc1ccccc1C	-4%	3%	-25%
COc1ccc(N2CCN(Cc3cc(=O)oc4ccc(C)cc34)CC2)cc1	10%	0%	u
SMILES	NS1 function inh	Cruzain inh Det	Cruzain inh noDet
CN(CC(=O)NCc1ccc(Cl)cc1)S(=O)(=O)c1ccc2c(c1)c(=O)n(C)c(=O)n2C	x	5%	-4%
CCN(CC)COC(=S)S	-20%	10%	3%
CCn1cnc2cc(NS(=O)(=O)c3ccc(C)cc3)ccc21	18%	0%	20%
Cc1cc(C(=O)CSc2nnc(-c3ccco3)o2)c(C)n1-c1ccc2c(c1)OCCO2	1%	-4%	10µM*
Cc1cc(N)n(Cc2ccc(Cl)cc2)n1	4%	x	x
COc1ccc(CNC(=O)c2c(Nc3ccc(OC)cc3OC)sc(C(=O)c3ccc(Cl)cc3)c2N)cc1	x	0%	13µM*
Clc1ccccc1-c1nnc2sc(-c3ccc(Br)o3)nn12	-10%	-5%	-13%
Cc1ccccc1Cn1c(=O)n(CCCCC(=O)NCCc2ccccc2)c(=O)c2ccccc21	x	-4%	0%
COc1ccc(/C=c2/sc3nc(-c4ccccc4)c(-c4ccccc4)n3c2=O)cc1	5%	-5%	6.3µM*
CC1=N/C(=C\c2ccc([N+](=O)[O-])cc2)C(=O)N1c1ccc(Br)c(C)c1	1%	-3%	7.9µM*
Cn1c(N)c(C(=O)COC(=O)c2cc(-c3ccco3)nc3ccccc23)c(=O)n(Cc2ccccc2)c1=O	14µM*	u	u
CCc1ccccc1NC(=O)Cc1ccc(-n2c(C)nc3cccnc32)cc1	x	-21%	-2%
Cc1ccc(C(=O)Oc2coc(CSc3nnc(NC(=O)c4cccs4)s3)cc2=O)cc1	6%	-1%	25µM*

Compound activity deposited in PubChem BioAssay by National Center for Advancing Translational Sciences (NCATS).
